Source: PMC11006913
Positions count from the first letter of the chain named.

Tests used:
Experiment in all cases: PBM; 200 nM protein, PBS
Details in all cases: dsDNA, one strand shown
SIX6 [1] = molecular target: T1, SIX6 (Homo sapiens, UniProt O95475 114-200, L167I)
T1 sequence: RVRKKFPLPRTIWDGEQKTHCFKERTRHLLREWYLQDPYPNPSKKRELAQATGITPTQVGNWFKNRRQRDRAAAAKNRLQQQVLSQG

SIX6 [2] = molecular target: T2, SIX6 (Homo sapiens, UniProt O95475 114-200, L143V)
T2 sequence: T1 sequence with L30V, I54L

SIX6 [3] = molecular target: T3, SIX6 (Homo sapiens, UniProt O95475 114-200, H141N)
T3 sequence: T1 sequence with H28N, I54L

SIX6 [4] = molecular target: T4, SIX6 (Homo sapiens, UniProt O95475 114-200, T165P)
T4 sequence: T1 sequence with T52P, I54L

SIX6 [5] = molecular target: T5, SIX6 (Homo sapiens, UniProt O95475 114-200, L167M)
T5 sequence: T1 sequence with I54M

SIX6 [6] = molecular target: T6, SIX6 (Homo sapiens, UniProt O95475 114-200, L143M)
T6 sequence: T1 sequence with L30M, I54L

SIX6 [7] = molecular target: T7, SIX6 (Homo sapiens, UniProt O95475 114-200, L143I)
T7 sequence: T1 sequence with L30I, I54L

SIX6 [8] = molecular target: T8, SIX6 (Homo sapiens, UniProt O95475 114-200, T165G)
T8 sequence: T1 sequence with T52G, I54L

SIX6 [9] = molecular target: T9, SIX6 (Homo sapiens, UniProt O95475 114-200, T139Q)
T9 sequence: T1 sequence with T26Q, I54L

SIX6 [10] = molecular target: T10, SIX6 (Homo sapiens, UniProt O95475 114-200, T165A)
T10 sequence: T1 sequence with T52A, I54L

SIX6 [11] = molecular target: T11, SIX6 (Homo sapiens, UniProt O95475 114-200, L167V)
T11 sequence: T1 sequence with I54V

SIX6 [12] = molecular target: T12, SIX6 (Homo sapiens, UniProt O95475 114-200)
T12 sequence: T1 sequence with I54L

SIX6 [13] = molecular target: T13, SIX6 (Homo sapiens, UniProt O95475 114-200, T165I)
T13 sequence: T1 sequence with T52I, I54L

Sequence	binding signal (SIX6 [1])	binding signal (SIX6 [2])	binding signal (SIX6 [3])	binding signal (SIX6 [4])	binding signal (SIX6 [5])	binding signal (SIX6 [6])	binding signal (SIX6 [7])	binding signal (SIX6 [8])	binding signal (SIX6 [9])	binding signal (SIX6 [10])	binding signal (SIX6 [11])	binding signal (SIX6 [12])	binding signal (SIX6 [13])
AAGATATC	11.2 upbm affinity estimate (log intensity, higher = more binding, comparable within an allelic series)	10.4 upbm affinity estimate (log intensity, higher = more binding, comparable within an allelic series)	11.2 upbm affinity estimate (log intensity, higher = more binding, comparable within an allelic series)	10.1 upbm affinity estimate (log intensity, higher = more binding, comparable within an allelic series)	10.7 upbm affinity estimate (log intensity, higher = more binding, comparable within an allelic series)	11 upbm affinity estimate (log intensity, higher = more binding, comparable within an allelic series)	10.3 upbm affinity estimate (log intensity, higher = more binding, comparable within an allelic series)	11.1 upbm affinity estimate (log intensity, higher = more binding, comparable within an allelic series)	11.1 upbm affinity estimate (log intensity, higher = more binding, comparable within an allelic series)	11 upbm affinity estimate (log intensity, higher = more binding, comparable within an allelic series)	11 upbm affinity estimate (log intensity, higher = more binding, comparable within an allelic series)	10.9 upbm affinity estimate (log intensity, higher = more binding, comparable within an allelic series)	10.9 upbm affinity estimate (log intensity, higher = more binding, comparable within an allelic series)
GCCGCGGC	9.02 upbm affinity estimate (log intensity, higher = more binding, comparable within an allelic series)	8.88 upbm affinity estimate (log intensity, higher = more binding, comparable within an allelic series)	8.98 upbm affinity estimate (log intensity, higher = more binding, comparable within an allelic series)	9.04 upbm affinity estimate (log intensity, higher = more binding, comparable within an allelic series)	8.87 upbm affinity estimate (log intensity, higher = more binding, comparable within an allelic series)	9.03 upbm affinity estimate (log intensity, higher = more binding, comparable within an allelic series)	8.95 upbm affinity estimate (log intensity, higher = more binding, comparable within an allelic series)	9.01 upbm affinity estimate (log intensity, higher = more binding, comparable within an allelic series)	9.14 upbm affinity estimate (log intensity, higher = more binding, comparable within an allelic series)	8.95 upbm affinity estimate (log intensity, higher = more binding, comparable within an allelic series)	9.01 upbm affinity estimate (log intensity, higher = more binding, comparable within an allelic series)	9 upbm affinity estimate (log intensity, higher = more binding, comparable within an allelic series)	8.83 upbm affinity estimate (log intensity, higher = more binding, comparable within an allelic series)
ACGATACC	11.2 upbm affinity estimate (log intensity, higher = more binding, comparable within an allelic series)	10.3 upbm affinity estimate (log intensity, higher = more binding, comparable within an allelic series)	11.1 upbm affinity estimate (log intensity, higher = more binding, comparable within an allelic series)	9.65 upbm affinity estimate (log intensity, higher = more binding, comparable within an allelic series)	10.6 upbm affinity estimate (log intensity, higher = more binding, comparable within an allelic series)	11 upbm affinity estimate (log intensity, higher = more binding, comparable within an allelic series)	10.4 upbm affinity estimate (log intensity, higher = more binding, comparable within an allelic series)	11.3 upbm affinity estimate (log intensity, higher = more binding, comparable within an allelic series)	11.4 upbm affinity estimate (log intensity, higher = more binding, comparable within an allelic series)	11.1 upbm affinity estimate (log intensity, higher = more binding, comparable within an allelic series)	10.9 upbm affinity estimate (log intensity, higher = more binding, comparable within an allelic series)	11.1 upbm affinity estimate (log intensity, higher = more binding, comparable within an allelic series)	11 upbm affinity estimate (log intensity, higher = more binding, comparable within an allelic series)
ATACCCAT	10.6 upbm affinity estimate (log intensity, higher = more binding, comparable within an allelic series)	10.1 upbm affinity estimate (log intensity, higher = more binding, comparable within an allelic series)	10.6 upbm affinity estimate (log intensity, higher = more binding, comparable within an allelic series)	9.74 upbm affinity estimate (log intensity, higher = more binding, comparable within an allelic series)	10.4 upbm affinity estimate (log intensity, higher = more binding, comparable within an allelic series)	10.6 upbm affinity estimate (log intensity, higher = more binding, comparable within an allelic series)	10.1 upbm affinity estimate (log intensity, higher = more binding, comparable within an allelic series)	10.7 upbm affinity estimate (log intensity, higher = more binding, comparable within an allelic series)	10.8 upbm affinity estimate (log intensity, higher = more binding, comparable within an allelic series)	10.5 upbm affinity estimate (log intensity, higher = more binding, comparable within an allelic series)	10.4 upbm affinity estimate (log intensity, higher = more binding, comparable within an allelic series)	10.6 upbm affinity estimate (log intensity, higher = more binding, comparable within an allelic series)	10.4 upbm affinity estimate (log intensity, higher = more binding, comparable within an allelic series)
ATGGCCCG	8.97 upbm affinity estimate (log intensity, higher = more binding, comparable within an allelic series)	8.9 upbm affinity estimate (log intensity, higher = more binding, comparable within an allelic series)	9.08 upbm affinity estimate (log intensity, higher = more binding, comparable within an allelic series)	9.03 upbm affinity estimate (log intensity, higher = more binding, comparable within an allelic series)	9 upbm affinity estimate (log intensity, higher = more binding, comparable within an allelic series)	8.97 upbm affinity estimate (log intensity, higher = more binding, comparable within an allelic series)	8.99 upbm affinity estimate (log intensity, higher = more binding, comparable within an allelic series)	9.03 upbm affinity estimate (log intensity, higher = more binding, comparable within an allelic series)	9.09 upbm affinity estimate (log intensity, higher = more binding, comparable within an allelic series)	8.99 upbm affinity estimate (log intensity, higher = more binding, comparable within an allelic series)	8.99 upbm affinity estimate (log intensity, higher = more binding, comparable within an allelic series)	9 upbm affinity estimate (log intensity, higher = more binding, comparable within an allelic series)	9.05 upbm affinity estimate (log intensity, higher = more binding, comparable within an allelic series)
ACGATATC	11.1 upbm affinity estimate (log intensity, higher = more binding, comparable within an allelic series)	10.2 upbm affinity estimate (log intensity, higher = more binding, comparable within an allelic series)	11.1 upbm affinity estimate (log intensity, higher = more binding, comparable within an allelic series)	9.76 upbm affinity estimate (log intensity, higher = more binding, comparable within an allelic series)	10.6 upbm affinity estimate (log intensity, higher = more binding, comparable within an allelic series)	11 upbm affinity estimate (log intensity, higher = more binding, comparable within an allelic series)	10.3 upbm affinity estimate (log intensity, higher = more binding, comparable within an allelic series)	11.3 upbm affinity estimate (log intensity, higher = more binding, comparable within an allelic series)	11.2 upbm affinity estimate (log intensity, higher = more binding, comparable within an allelic series)	11 upbm affinity estimate (log intensity, higher = more binding, comparable within an allelic series)	10.9 upbm affinity estimate (log intensity, higher = more binding, comparable within an allelic series)	10.9 upbm affinity estimate (log intensity, higher = more binding, comparable within an allelic series)	10.8 upbm affinity estimate (log intensity, higher = more binding, comparable within an allelic series)
